# Results: PubChem BioAssay AID1220 (Sanford-Burnham Center for Chemical Genomics, 2008)
# In all, about 190,000 compounds went through this assay and about 1,300 (0.68%) were called active. This excerpt belongs to a sample that is enriched for actives. Values without a mark were called inactive. Rule as the data show it: active = inhibition above about 50%; inactive = the rest.
# Molecular target: Mannose-6-phosphate isomerase (Homo sapiens) (UniProt P34949)
# Test: MPI inhibition at elevated mannose 6-phosphate – biochemical, fluorescence intensity, high mannose 6-phosphate, primary screen (AID 1220)
# Conditions: recombinant PMI enzyme, coupled fluorescence intensity; at 20 µM; active compounds read high
# Sequence of Mannose-6-phosphate isomerase (Homo sapiens) (P34949 whole entry, looked up): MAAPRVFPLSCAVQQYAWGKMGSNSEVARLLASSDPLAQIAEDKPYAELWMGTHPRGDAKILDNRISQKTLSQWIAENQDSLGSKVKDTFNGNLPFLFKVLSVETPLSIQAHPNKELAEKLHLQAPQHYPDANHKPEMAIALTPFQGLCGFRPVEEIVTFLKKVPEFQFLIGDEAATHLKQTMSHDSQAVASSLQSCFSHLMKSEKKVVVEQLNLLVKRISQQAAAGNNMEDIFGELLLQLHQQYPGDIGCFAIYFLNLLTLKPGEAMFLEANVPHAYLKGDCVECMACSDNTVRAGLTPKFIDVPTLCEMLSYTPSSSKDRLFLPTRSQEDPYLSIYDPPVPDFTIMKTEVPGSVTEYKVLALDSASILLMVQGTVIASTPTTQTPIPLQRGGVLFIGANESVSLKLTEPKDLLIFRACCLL
row,SMILES,inhibition
1,CCCC(=O)NC(c1ccc(OC)c(OC)c1)c1cc(Cl)c2cccnc2c1O (configuration not stated),48.4%
2,CCOc1ccc(OCCCCNC(C)(C)C)cc1,58.8% (active)
3,CCOC(=O)C1(Cc2ccc(OC)cc2)CCN(C(=O)CN2CCN(CC)CC2)CC1,12.7%
4,COc1ccc(/C=N/Nc2nc(N3CCCC3)nc(N3CCCC3)n2)c(OC)c1OC,4%
5,COc1ccc(NC(=O)c2cc(OC)c(OC)c(OC)c2)cn1,8.4%
6,COc1ccccc1N1CCN(Cc2cc(Br)c(O)c3ncccc23)CC1,43.7%
7,O=C(NCCCn1ccnc1)C(Cc1ccc([N+](=O)[O-])cc1)N1C(=O)c2ccccc2C1=O (configuration not stated),-5.8%
8,CC(C)CN1C(=O)c2ccc(NC(=O)c3ccco3)cc2C1=O,6.2%
9,Nc1ccc2oc(-c3cccc4ccccc34)nc2c1,45.3%
10,Cc1ccc(C)n1-c1ccncc1,3.1%
11,CCc1ccc2c(c1)c1nc(C)sc1n2CC(=O)OC,5.8%
12,CCN(CC)c1ccc(C=Nc2cc(C)cc(C)c2)c(O)c1,52.8% (active)
13,Clc1cccc(-c2ccc(/C=N/n3cnnc3)o2)c1Cl,1.1%
14,CC(=O)C1=C(C)OC(N)=C(C#N)C1c1ccncc1 (configuration not stated),-5.8%
15,O=C1CCC(C(=O)OC(C(=O)c2c[nH]c3ccccc23)c2ccccc2)=NN1 (configuration not stated),-1.8%
16,N#C/C=C\Oc1ccc(Cl)cc1N,57.9% (active)
17,COc1ccc(S(=O)(=O)NCc2cccs2)cc1,-18.3%
18,C=CCn1c(SCC(=O)c2ccc(Cl)cc2)nnc1-c1ccc2c(c1)OCO2,-0.6%
19,O=c1cc(Nc2ccc3c(c2)OCCO3)[nH]c(=O)n1-c1ccc(Cl)cc1,8%
20,CC(=O)c1ccc(NC2OC(C)C(O)C(O)C2O)cc1 (configuration not stated),20.1%
21,CCOc1c(OC(C)=O)ccc(/C=C/c2ccc3cccc(OC)c3n2)c1[N+](=O)[O-],11.3%
22,O=C(OCC(=O)N1CCCC1)c1ccccc1OCc1ccccc1,4.1%
23,O=c1[nH][nH]c(C(F)(F)F)c1C=Nc1ccccc1Cl,-6.7%
24,CC1=CC(C)(C)Nc2ccc(C)cc21,40.8%
25,Cc1cc(N)n(-c2ccc(C(=O)O)cc2)n1,2.1%
26,O=C1c2ccccc2C(Nc2ccc3c(c2)OCCO3)N1Cc1ccco1 (configuration not stated),0.2%
27,CCCN1C(=O)/C(=C\C=C2/Sc3ccccc3N2CCO)SC1=S,10.5%
